IP6K1 inh = inhibitors of human IP6K1; Q92551; activity change, % (series mostly up to about 58 µM); IP6K1 kinase, ADP-Glo luminescence, 2 h; stronger effect = lower value; 140,000 compounds, 0.81% hits; AID 1645851; in the data active means activity change below about -25%
Target sequence (Q92551 whole entry, looked up): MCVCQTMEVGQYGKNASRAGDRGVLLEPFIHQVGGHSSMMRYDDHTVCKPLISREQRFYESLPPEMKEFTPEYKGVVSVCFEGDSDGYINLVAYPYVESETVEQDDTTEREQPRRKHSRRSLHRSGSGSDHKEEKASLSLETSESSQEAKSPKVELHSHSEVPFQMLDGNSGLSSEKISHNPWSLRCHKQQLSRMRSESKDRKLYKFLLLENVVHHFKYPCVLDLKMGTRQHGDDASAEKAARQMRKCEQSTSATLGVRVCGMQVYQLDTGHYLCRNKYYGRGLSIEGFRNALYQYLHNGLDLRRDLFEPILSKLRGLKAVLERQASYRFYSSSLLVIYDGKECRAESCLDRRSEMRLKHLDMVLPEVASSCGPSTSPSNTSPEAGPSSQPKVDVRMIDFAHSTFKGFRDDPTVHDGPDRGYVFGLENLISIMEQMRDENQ
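ADP-Glo luminescence measures ADP made by human IP6K1 during a 2 h RT reaction with ATP/IP6 (mix at 1.3 mM/130 uM); top library doses 57.5 and 19.1 uM final.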
SNCA expr inh = inhibitors of alpha-synuclein (SNCA) gene expression. Potency, µM (doses to about 57.2 µM), without a hit: top-dose activity change, negative = inhibition, usual class: inhibitors. HEK-293 SNCA-luciferase knock-in, luminescence, 24 h. AID 1671194. 140,000 compounds, 0.17% hits;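 further: potency means the concentration at half of the fitted maximal effect; plate controls were DMSO cells for no effect and cell-free wells for full effect; nearly all actives have a fitted effect of over 45% in size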
GPT2 inhibitor = blocks human glutamate pyruvate transaminase 2. Q8TD30. Recombinant GPT2, coupled pyruvate oxidase/HRP Amplex Red fluorescence. Potency, µM (titrated, usually from 57.7 µM), for the others: top-dose activity change, negative = inhibition, hits mostly inhibitors. 100,000 compounds, 0.25% hits. AID 1671188; further: potency means the concentration at half of the fitted maximal effect; nearly all actives have a fitted effect of over 60% in size
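GPT2 10ng/uL, a-KG 250uM, L-Ala 2mM, HEPES pH7.5 + 0.0001% Tween; 30 min RT. Then Amplex mix (PO/HRP/ThPP), 30 min RT dark, fluorescence. AOA 50uM used as positive control.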
HEK293 viab = counter-screen for SNCA expression inhibitors: cell viability | HEK-293-SNCA-luc viability, GF-AFC fluorescence, 24 h | Potency, µM (titrated, usually from 57.1 µM), for inactives: at the highest dose activity change, negative = cytotoxicity, actives largely listed as cytotoxic | 150,000 compounds, 0.12% hits;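 further: potency means the concentration at half of the fitted maximal effect; 0% = DMSO-treated cells and -100% = medium-only wells without cells; nearly all actives have a fitted effect of over 30% in size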
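HEK-293-SNCA-luc cells (1500/well) plated 24 h, then exposed 24 h to a dilution series; GF-AFC added 30 min at 37C, fluorescence 405/540 nm; normalised to medium-only and DMSO wells, Hill fit.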
IP6K1 inh cnf = human IP6K1 inhibition, confirmatory. Potency, µM (highest dose often 49 µM), for the others: top-dose activity change, negative = inhibition, hits mostly inhibitors. 1,200 compounds, 13% hits. recombinant IP6K1 kinase, ADP-Glo luminescence, 2 h. shares compounds with IP6K1 inh. AID 1645852; further: potency means the concentration at half of the fitted maximal effect; nearly all actives have a fitted effect of over 65% in size
* marks the source's active call; other numbers are inactive results; i = inactive; ? = inconclusive; · = not tested or not shown; ! = not active in a repeat; [ ] = another dose, or the depositor's remark. Most compounds without a hit are left out; they make up all but 1% or so of the library. Unless noted, the call rests on the fitted dose curve; in most records, active means well fitted curve in the direction sought with a large enough effect; inconclusive means small, poorly fitted or top-dose-only effect, or another doubt; inactive means no such curve, though single readings can be large; an effect the other way counts as inactive or inconclusive. Unless noted, on the % scale 0 is the no-effect control and ±100 the full control effect.

SMILES	IP6K1 inh	SNCA expr inh	GPT2 inhibitor	HEK293 viab	IP6K1 inh cnf
CC(C)CCNS(=O)(=O)c1ccc(N2CCCCS2(=O)=O)cc1	-30*	-16%	·	-2%	-16%
CCCC(=O)NCc1cc2c(nc1OC)CN(C1CCCC1)C2=O	-1	5%	-1%	2%	·
CCC(=O)c1cc(-c2ccc(Cl)cc2)n(-c2ccc(S(N)(=O)=O)cc2)c1C	-34*	·	3%	-13%	?
CC(=O)Nc1ccc(NC(=O)c2cc3c(n2C)CCN(Cc2ccccc2)C3)cc1	-9	33%	-25%	9%	·
Cc1nn(-c2ccccc2)c2c1C(C)N(C1CCN(C(=O)c3ccc(Cl)nc3)C1)C2=O (configuration not stated)	-2	·	·	·	·
NC(=O)Cc1c[nH]c2ncc(-c3ccc(F)c(Cl)c3)cc12	-36*	5%[87.6 µM]	-13%[88.5 µM]	4%[87.6 µM]	?
Cc1ccc(CCNC(=O)CCn2nc(-c3ccc(Cl)cc3)ccc2=O)cc1	-28*	21%	·	-1%	-6%
CCOC(=O)c1cc2c(=O)n3ccccc3nc2n(Cc2ccco2)c1=NC(=O)c1cccc(F)c1	-39*	10%	·	?	-4%
NC(=O)Cc1c[nH]c2ncc(-c3ccc(Cl)cc3)cc12	-43*	10%[87.6 µM]	4%[88.5 µM]	-3%[87.6 µM]	?
COc1ccc2nc(N3CCN(C(=O)CS(=O)(=O)c4ccc(C)cc4)CC3)sc2c1	-29*	-17%	·	3%	-14%
O=C(C1CCCC1)N1CC2(CCN(C3CCCCC3)C2)Cc2ccccc21 (configuration not stated)	7	-24%	i	?	·
O=C(Cc1ccccn1)NC1CCN(Cc2cccc(-c3cccs3)c2)CC1	-6	10%	?	?	·
CN(Cc1ccccc1)C(=O)c1cc(-c2cccc(C(F)(F)F)c2)nc2c1cnn2C	-7	·	·	·	·
Cc1noc2c(-c3cccc(O)c3)cc(-c3cccs3)nc12	-20	-11%[87.6 µM]	-1%[88.5 µM]	-8%[87.6 µM]	·
CC1=C[C@@H](CN2CCN(c3ccccn3)CC2)[C@H](C(C)C)C[C@H]1Cc1nnc(-c2ccccc2)o1	7	-29%	?	?	·
O=C(Nc1cccc(C(F)(F)F)c1)Nc1cccs1	-33*	-6%	·	-25%	?
Cc1c(Cl)cccc1-n1ncc(C(=O)Nc2ccc(Br)cc2F)c1C1CCNCC1	-26*	-22%	·	9%	?
O=C(Cn1cc(SCc2cccc(F)c2)c2ccccc21)N1CCCC1	-97*	104%	·	-4%	?
CN1CCOc2c(C(=O)NCc3cccnc3)cc(-c3ccccc3F)cc21	-29*	-9%[87.6 µM]	4%[88.5 µM]	?	-17%
N#C/C(=C/c1ccccc1Cl)c1nc2ccccc2c(=O)[nH]1	5	12%	·	2%	·
CC(C)c1ccc(CC(=O)N2CCCc3ncc(C(=O)Nc4cccc(Cl)c4)cc32)cc1	7	?	3%	?	·
COC[C@@H]1CN(C(=O)c2occc2C)C[C@H]1c1ccccn1	18	-15%	i	-11%	·
C=CCOCC(O)CN1CCC(=O)N(Cc2ccccc2)Cc2c1ccc(OC)c2OCC=C (configuration not stated)	-5	·	·	·	·
CCOc1ccc(CNC(=O)CCS(=O)(=O)c2cc3c4c(c2)CCN4C(=O)CC3)cc1OC	-28*	-20%	·	8%	13%
COc1ccc(CC(=O)N2CCCC(N3C(=O)c4c(c(C)nn4-c4ccccc4)C3C(C)C)C2)cc1 (configuration not stated)	10	·	·	·	·
SMILES	IP6K1 inh	SNCA expr inh	GPT2 inhibitor	HEK293 viab	IP6K1 inh cnf
O=C(O)c1ccccc1O	-5	-53%[25.6 µM]	i	7%[23.9 µM]	·
CC(C)Cc1nn2c(=O)cc(COC(=O)c3ccccc3NC(=O)c3ccccc3)nc2s1	-28*	-17%	·	8%	-6%
C[S+](=O)([O-])NCCNC(=O)c1ccc(-c2cccc(C(F)(F)F)c2)cc1	0	·	·	·	·
O=C(Nc1ccc(Cl)cc1)N1CCN(c2ccc3nnc(-c4ccccc4)n3n2)CC1	-30*!	-17%	·	?	?
COc1ccccc1-c1cccc(CN2CCC(NC(=O)Nc3ccccc3F)CC2)c1	10	-23%	i	-1%	·
O=C(O)c1ccc2c(c1)nc(Nc1cccc(Cl)c1)c1ccncc12	-35*	?	-27%	-33%	?
